Screens from PubChem BioAssay.
Hits are enriched below; roughly 1.3% of the tested compounds scored in any of these assays.
AmpC no deterg: inhibitors of E. coli AmpC beta-lactamase without detergent; P00811; AmpC nitrocefin hydrolysis, absorbance 480 nm, 0.0001% Triton; Potency, µM (top dose mostly 57.1 µM), inactives show at the highest dose activity change, negative = inhibition, hits mostly inhibitors; actives 0.52% (n = 330,000); AID 485341;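 further: plate controls were no compound for no effect and no enzyme for full effect; nearly all actives have a fitted effect of over 20% in size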
Target sequence (P00811 whole entry, looked up): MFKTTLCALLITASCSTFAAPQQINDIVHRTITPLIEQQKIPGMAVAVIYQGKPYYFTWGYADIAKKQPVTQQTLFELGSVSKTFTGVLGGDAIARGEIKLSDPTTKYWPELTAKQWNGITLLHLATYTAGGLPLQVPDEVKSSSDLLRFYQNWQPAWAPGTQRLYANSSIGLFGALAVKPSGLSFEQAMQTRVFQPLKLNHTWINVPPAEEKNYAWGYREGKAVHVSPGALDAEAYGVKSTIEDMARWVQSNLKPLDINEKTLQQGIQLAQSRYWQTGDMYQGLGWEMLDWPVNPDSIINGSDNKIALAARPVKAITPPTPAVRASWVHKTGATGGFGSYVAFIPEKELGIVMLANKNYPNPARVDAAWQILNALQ
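20 mM phosphate pH 7.0 + 0.01% (detergent screen) or 0.0001% Triton X-100; 5.3 nM AmpC reagent; cpd preinc 15 min RT; nitrocefin (800 uM stock) to start; A480 q20 s × 4 min; Activity was normalised to no-enzyme and no-compound control wells.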
AMA1-RON2 inh: disrupts binding of P. falciparum AMA1 to RON2; AlphaScreen AMA1-biotinylated RON2 peptide binding; Potency, µM (top dose mostly 58.2 µM), for the others: top-dose activity change, negative = inhibition, usual class: inhibitors; actives 0.2% (n = 360,000);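 further: 0% = vehicle wells and -100% = peptide control; nearly all actives have a fitted effect of over 45% in size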
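AMA1 (3D7) with his tag at 25 nM final met compounds first, then biotinylated RON2 peptide at 25 nM; detection used donor plus acceptor beads, 10 µg/mL apiece, read by AlphaScreen after 30 min at room temperature.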
VACV Venus inh: inhibitors of vaccinia virus (Venus reporter) | Vaccinia virus Venus reporter expression, fluorescence | Potency, µM (top dose mostly 36.5 µM), for inactives: top-dose activity change, negative = inhibition, hits mostly inhibitors | actives 0.46% (n = 330,000) | AID 720580; calls by dose curve; tested in A549 cells; further: on the % scale 0 is the no-effect control and ±100 the full control effect; nearly all actives have a fitted effect of over 30% in size
VACV mCherry inh: vaccinia inhibition (mCherry reporter). Potency, µM (titrated, usually from 36.5 µM), without a hit: top-dose activity change, negative = inhibition, usual class: inhibitors. Vaccinia virus mCherry reporter infection, fluorescence. actives 0.63% (n = 310,000); calls by dose curve; tested in A549 cells; further: on the % scale 0 is the no-effect control and ±100 the full control effect; nearly all actives have a fitted effect of over 35% in size
SARS PLP yeast: inhibitors of SARS-CoV papain-like protease in yeast | S. cerevisiae expressing SARS-CoV PLpro, growth rescue | Potency, µM (titrated, usually from 32.9 µM), for the others: at the highest dose activity, positive = growth rescue, most hits filed as activators | actives 0.19% (n = 330,000); calls by dose curve; further: 0% is about no effect; nearly all actives have a fitted effect of over 55% in size
AmpC inh detg: AmpC beta-lactamase inhibition with detergent present; actives 0.041% (n = 370,000); AID 485294; AmpC hydrolysis of nitrocefin, absorbance 480 nm, 0.01% Triton; Potency, µM (series often up to 114 µM), for the others: at the top dose activity change, negative = inhibition, hits mostly inhibitors; P00811;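 further: 0% = no-compound wells and -100% = no-enzyme wells; nearly all actives have a fitted effect of over 25% in size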
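20 mM phosphate pH 7.0 + 0.01% (detergent screen) or 0.0001% Triton X-100; 5.3 nM AmpC reagent; cpd preinc 15 min RT; nitrocefin (800 uM stock) to start; A480 q20 s × 4 min; Activity was normalised to no-enzyme and no-compound control wells.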
Numbers without * were called inactive; i = inactive; u = inconclusive; x = not tested or not shown; ! = a repeat was not active; [ ] = remark or other dose. Unless noted, the call rests on the fitted dose curve; in most records, active means well fitted curve in the direction sought with a large enough effect; inconclusive means small, poorly fitted or top-dose-only effect, or another doubt; inactive means no such curve, though single readings can be large; an effect the other way counts as inactive or inconclusive. Potency means the concentration at half of the fitted maximal effect.

SMILES	AmpC no deterg	AMA1-RON2 inh	VACV Venus inh	VACV mCherry inh	SARS PLP yeast	AmpC inh detg
OC1(c2cccnc2)CCN(Cc2ccc3c(c2)CN(Cc2ccsc2)CCO3)CC1	x	x	-16%	-13%	x	x
CCOc1ccc2nc(N3CCCC3C(=O)N3CCC(c4nc5ccccc5o4)CC3)nc(C)c2c1 (stereo not given)	x	x	-10%	-14%	x	x
COc1ccc2c(c1)-c1nc(NC(=O)c3cc(Cl)ccc3OC)sc1CC2	x	x	10µM*	10µM*	x	22%
CCCCCCCCCCOCCC(=O)O	x	x	-19%[3.33 µM]	-1%[3.33 µM]	x	x
Cc1cc(C)c2c(=O)n(CC(=O)N3CCC(N4CCCCC4)CC3)sc2n1	20µM*	0%	9%	-12%	-9%	56µM*
Cn1cnc([N+](=O)[O-])c1Sc1nc(N)nc2c1ncn2C1CC(O)C(CO)O1 (stereo not given)	x	6%	u	6.3µM*	x	x
COc1cc(=O)n2c(c1C(=O)NC(C)c1ccco1)CCN(C(=O)c1[nH]c(C)cc1C)CC2 (stereo not given)	x	x	-17%	i	x	x
CN1CCS/C1=C/C=C1\SC(=S)N(CC(=O)O)C1=O	-39%	-12%	30%	i	0%	8%
Cc1ncc2c(c1CNC(=O)c1ccc3c(c1)OCO3)CCN(C(=O)c1csc3c1CCCC3)C2	x	x	-6%	-15%	x	x
CC(=O)c1cccc(NCC(=O)N2CCN(S(=O)(=O)c3ccccc3)CC2)c1	-10%	-4%	x	x	8%[6.58 µM]	u
Oc1c(C(Nc2ccccn2)c2ccccn2)ccc2cccnc12 (stereo not given)	13%	-93%	10µM*	u	u	u
CCCc1cc2c(=O)c(-c3ccc4c(c3)OCCO4)coc2cc1OS(C)(=O)=O	-20%	14%[2.32 µM]	u	10µM*	-17%	-2%
Cc1ccc(C(=O)c2cc(C)sc2NC(=O)CN2CCN(C(=O)c3ccco3)CC2)cc1	134%	-24%	u	11µM*	-17%	u
c1cncc(CSc2ccc(-c3cccnc3)nn2)c1	-2%	6%	-14%	-12%	-6%	9%
CCN(CC)c1ccc(C(=C2C=CC(=[N+](CC)CC)C=C2)c2ccc(N(CC)CC)cc2)cc1	x	2.2µM*	x	x	x	x
Cc1c(CN2CCOc3ccc(C(C)(O)COc4ccccc4)cc3C2)cnn1C (stereo not given)	x	x	5%	-16%	x	x
Nc1ccc(C(=O)O)c(O)c1	-25%	11%	0%	-14%	-3%	1%
Cc1cccc(N=C2CSC(=O)N2)c1	-4%	3%	-2%	-14%	1%	-11%
CCc1nc2cc(C(=O)N3CCC[C@H]3CO)cc(NC(=O)c3ccccc3OC)c2n1C	x	x	-9%	-10%	x	x
CC1CCC2(CC1)NC(=O)N(NC(=O)c1cccs1)C2=O (stereo not given)	-20%	1%	x	x	6%	u
Cc1ccccc1C(=O)N1CCc2c(cnc(C)c2CNC(=O)CN2CCCCC2)C1	x	x	-4%	-19%	x	x
O=C(CN1C(=O)COc2ccc(S(=O)(=O)N3CCCC3)cc21)NCCc1ccc(Cl)cc1	x	x	-16%	-16%	x	4%
O=C(Cn1cc2c(n1)CCCCC2)N1CCCCC1	-18%	-5%	-5%	-5%	-23%	-14%
O=C(N/N=C/c1ccc([N+](=O)[O-])o1)c1ccc(O)cc1	172%	-7%	u	13µM*	5%	-13%
Cc1ccc(CN2CCc3nnc(C(NC(=O)c4ccoc4)C(C)C)n3CC2)cc1C (stereo not given)	x	x	-12%	-21%	x	x
SMILES	AmpC no deterg	AMA1-RON2 inh	VACV Venus inh	VACV mCherry inh	SARS PLP yeast	AmpC inh detg
CC(=O)Nc1cc(-c2cccnc2)cn2c(-c3cccc(C(F)(F)F)c3)cnc12	x	18%	13µM*	10µM*	x	x
CC1CCc2nn(CC(=O)Nc3ccc(F)cc3F)cc2C1 (stereo not given)	40µM*	14%	-6%	-4%	-9%	u
N=C1SC(c2ccccc2)C(=O)N1c1ncc(Cc2ccccc2)s1 (stereo not given)	32µM*	48%[11.6 µM]	-9%	-5%	-5%	8%
O=C1NC(=Nc2ccc(O)cc2)S/C1=C/c1ccco1	10µM*	2%	u	u	2%	0%
O=S(=O)(c1cc(O)ccc1O)c1cccc2c(S(=O)(=O)c3cc(O)ccc3O)cccc12	20µM*	8.9µM*	3%	-5%	-7%	-10%
COc1ccc(-c2[nH]c(-c3cccc(OC)c3)nc2SCC(=O)NCc2ccco2)cc1	10µM*	-29%	-25%	u	-16%	-15%
Cc1c(C(=O)N2CCCCC2)sc2ncnc(NCCc3ccccn3)c12	x	x	-20%	-20%	x	x
Cc1ccc2c(c1)c1c3n2CCN(C(=O)CN2CCN(C)CC2)C3CCC1 (stereo not given)	140%	-23%	-13%	-25%	1%	-15%
O=C(COc1cccc2cccnc12)N/N=C/c1ccccc1O	-17%	39%	-27%	2.5µM*	2%	-2%
COc1cc2c(cc1OC)C13CCN4CC5CCOC6CC(=O)N2C1C6C5CC43 (stereo not given)	x	-4%	-21%	-15%	x	x
Cc1ccc(N/N=C(/Sc2nnnn2-c2ccccc2)C(=O)c2ccccc2)cc1	4µM*	5%	-17%	-26%	2%	35µM*
COc1cccc(-c2nc3cc4c(cc3cc2CN(C(=O)c2cc(C)nn2C)C2CC2)CCC4)c1OC	x	x	-7%	-20%	x	x
Cc1nc2cc(NC(=O)[C@@H]3C[C@@H](Sc4ccccn4)CN3Cc3cccc(F)c3)ccc2s1	x	x	8%	-5%	x	x
Cc1cc(C)nc(N/N=C/c2ccccc2Cl)n1	-21%	55%	x	x	0%	-2%
CC(=O)OC(C)(C)/C=C/C(=O)[C@](C)(O)[C@H]1[C@H](O)C[C@@]2(C)[C@@H]3CC=C4[C@H](C[C@H](O)C(=O)C4(C)C)[C@]3(C)C(=O)C[C@]12C	155%	10%	8.9µM*	u	u	u
C[C@H](NC(=O)c1ncn2c1c(=O)[nH]c1ccc(Br)cc12)c1ccccc1	x	-6%	13µM*	u	x	x
CCOC(=O)C1CCCN(C(=O)Cn2sc3nc(C)cc(C)c3c2=O)C1 (stereo not given)	14µM*	11%	-20%	i	-14%	45µM*
Cc1ccc2ccc(C(Nc3ccccn3)c3ccccc3)c(O)c2n1 (stereo not given)	-22%	75%	-5%	u	11µM*	u
COc1ccc(-c2ccc(C(=O)NCC3Cc4cccc(-c5nc(C)cnc5C)c4O3)o2)cc1 (stereo not given)	x	x	5%	-13%	x	x
CCN1C(=O)CC(C(C)C)N(C2CCCC2)c2nc(Nc3ccc(C(=O)NC4CCN(C)CC4)cc3OC)ncc21 (stereo not given)	x	-2%	10µM*	u	x	x
CCN(c1ccc(NC(=O)COC(=O)/C=C/c2cccs2)cc1)C(C)C	-22%[11.4 µM]	18µM*	15%	2%	0%	u
O=C(CSCc1ccccc1Cl)NN=C1CCCCCC1	0.22µM*	31%	-25%	-3%	-4%	4%
